This note sets out measurements from PubChem BioAssay (EPA / NIEHS).

A word on the AC50: it is the concentration at which the activity in the assay is half-maximal.

The structures appear in SMILES notation. Inconclusive results are not listed. The source made the active and inactive calls. Rule for the calls, unless noted: active = hit-call score of the fitted dose curve at least 0.9, where 1 is the maximum; inactive = score below 0.9.

The nature of assay [1]: ATG_TCF_b_cat_CIS: Attagene CIS-FACTORIAL HepG2 Assay for human T-Cell-Factor with beta-catenin (TCF/b-cat) (AID 2282965). As to conditions: HepG2 TCF/beta-catenin cis-reporter transcription, actives raise or lower the signal. In short, it runs like this:
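In this cis-format system, transfected HepG2 cells report endogenous transcription factor activity. Readout after 24 h exposure is reporter transcript abundance from RT-PCR and capillary electrophoresis, analysed for gain or loss of signal versus DMSO.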

The nature of assay [2]: ATG_TAL_CIS: Attagene CIS-FACTORIAL HepG2 Assay for human TAL Basal Promoter (AID 2282966).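 Note: background control endpoint measuring basal TAL promoter reporter mRNA not a specific factor.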 As to conditions: HepG2 Attagene cis-factorial TAL promoter reporter; actives raise or lower the signal. In short, it runs like this:
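Steps: transfect HepG2 with multiple reporter transcription units; dose 24 h; isolate RNA, reverse-transcribe, PCR-amplify, label with 6-FAM, digest with HpaI; resolve by capillary electrophoresis. Bidirectional fitting against DMSO baseline.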

Assay [3] can be described thus: ATG_TGFb_CIS: Attagene CIS-FACTORIAL HepG2 Assay for human Transforming Growth Factor (TGF) (AID 2282967). The conditions noted are these: HepG2 Attagene CIS TGFb reporter, mRNA transcription; actives raise or lower the signal. In short, it runs like this:
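Bidirectional fitting relative to DMSO gave the endpoint. Underlying data: reporter mRNA from HepG2 cells carrying transiently transfected cis-regulated reporter constructs, harvested 24 h after dosing and analyzed by RT-PCR and capillary electrophoresis.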

Assay [4] is described as follows: ATG_VDRE_CIS: Attagene CIS-FACTORIAL HepG2 Assay for human Vitamin D Receptor Element (VDRE) (AID 2282968). The conditions noted are these: HepG2 VDRE cis-reporter transcription, actives raise or lower the signal. In short, it runs like this: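 HepG2 cells transiently transfected with cis-element reporter units, dosed 24 h; reporter mRNA measured by RT-PCR, 6-FAM labeling, HpaI digestion and capillary electrophoresis. Activity fitted bidirectionally against DMSO baseline.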

For assay [5], the target named is Nuclear receptor subfamily 1 group I member 3 (Homo sapiens) (UniProt Q14994). The experiment in a line: ATG_CAR_TRANS: Attagene TRANS-FACTORIAL HepG2 Assay for human Constitutive Androstane Receptor (CAR) (AID 2282969; active = hit-call score of the fitted dose curve at least 0.9, where 1 is the maximum;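 note: activators raise reporter mRNA above DMSO so AC50 marks induction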). The conditions noted are these: HepG2 Attagene TRANS-FACTORIAL CAR reporter. Summed up:
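HepG2 cells transiently transfected with multiplexed GAL4-UAS reporter units expressing chimeric NR-Gal4 proteins; compound exposure 24 h. Reporter mRNA measured by RT-PCR, 6-FAM labelling, HpaI digestion and capillary electrophoresis; gain-of-signal fitted against DMSO baseline.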

Assay [6] concerns the target Estrogen receptor (Homo sapiens) (UniProt P03372). The experiment in a line: ATG_ERa_TRANS: Attagene TRANS-FACTORIAL HepG2 Assay for human Estrogen Receptor alpha (ERa) (AID 2282970; active = hit-call score of the fitted dose curve at least 0.9, where 1 is the maximum). The conditions noted are these: HepG2 Attagene TRANS ERa GAL4 reporter, mRNA. Summed up: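 Multiplexed cell-based reporter format in HepG2: chimeric ERa-Gal4 protein drives GAL4-UAS reporter transcription. Fluorescent reporter mRNA quantified by capillary electrophoresis 24 hours after dosing; endpoint fitted as signal gain against DMSO.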

Assay [7] deals with Steroid hormone receptor ERR1 (Homo sapiens) (UniProt P11474). The assay can be described thus: ATG_ERRa_TRANS: Attagene TRANS-FACTORIAL HepG2 Assay for human Estrogen-Related Receptor alpha (ERRa) (AID 2282971; active = hit-call score of the fitted dose curve at least 0.9, where 1 is the maximum). As to conditions: HepG2 Attagene TRANS reporter, ERRa transactivation. In short, it runs like this:
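Signal gain relative to DMSO for an ERRa-Gal4 chimeric receptor, read as reporter mRNA by RT-PCR/capillary electrophoresis. Human HepG2 liver cells, transient multiplex reporter transfection, 24 h chemical exposure.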

Assay [8] concerns the target X-box-binding protein 1 (Homo sapiens) (UniProt P17861). The assay can be described thus: ATG_Xbp1_CIS: Attagene CIS-FACTORIAL HepG2 Assay for human X-box Binding Protein 1 (XBP1) (AID 2282972). As to conditions: HepG2 XBP1 cis-element reporter, Attagene multiplex; actives raise or lower the signal. In short, it runs like this: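 HepG2 cells transiently transfected with cis-regulated multiple reporter transcription units; endogenous transcription factor activity measured 24 hours after chemical dosing. Reporter mRNA quantified by RT-PCR, 6-FAM primer extension, HpaI digestion and capillary electrophoresis; bidirectional fitting versus DMSO.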

Assay [9] in a line: ATG_M_19_TRANS: Attagene TRANS-FACTORIAL HepG2 Assay for M19 Transcription Factor (Internal Marker) (AID 2282974; active = hit-call score of the fitted dose curve at least 0.9, where 1 is the maximum). The conditions noted are these: HepG2 Attagene TRANS-FACTORIAL M19 internal marker reporter. In short, it runs like this: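 HepG2 transiently transfected with GAL4-UAS multiplex reporter constructs, exposed 24 h; reporter RNA quantified by RT-PCR, 6-FAM labeling, HpaI digestion and capillary electrophoresis; internal background marker fitted upward versus DMSO.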

Assay [10] in a line: ATG_GAL4_TRANS: Attagene TRANS-FACTORIAL HepG2 Assay for GAL4 (Internal Marker) (AID 2282976; active = hit-call score of the fitted dose curve at least 0.9, where 1 is the maximum). The conditions noted are these: HepG2 Attagene TRANS GAL4 internal marker reporter. Summed up:
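Liver HepG2 line bearing multiplexed GAL4-UAS reporter constructs; 24 h chemical treatment. Transcripts were quantified as fluorescent fragments on capillary electrophoresis after RT-PCR and HpaI cut, with activity fitted upward from DMSO.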

Chain of Estrogen receptor (Homo sapiens) (P03372 whole entry, looked up, the tested form may be a part): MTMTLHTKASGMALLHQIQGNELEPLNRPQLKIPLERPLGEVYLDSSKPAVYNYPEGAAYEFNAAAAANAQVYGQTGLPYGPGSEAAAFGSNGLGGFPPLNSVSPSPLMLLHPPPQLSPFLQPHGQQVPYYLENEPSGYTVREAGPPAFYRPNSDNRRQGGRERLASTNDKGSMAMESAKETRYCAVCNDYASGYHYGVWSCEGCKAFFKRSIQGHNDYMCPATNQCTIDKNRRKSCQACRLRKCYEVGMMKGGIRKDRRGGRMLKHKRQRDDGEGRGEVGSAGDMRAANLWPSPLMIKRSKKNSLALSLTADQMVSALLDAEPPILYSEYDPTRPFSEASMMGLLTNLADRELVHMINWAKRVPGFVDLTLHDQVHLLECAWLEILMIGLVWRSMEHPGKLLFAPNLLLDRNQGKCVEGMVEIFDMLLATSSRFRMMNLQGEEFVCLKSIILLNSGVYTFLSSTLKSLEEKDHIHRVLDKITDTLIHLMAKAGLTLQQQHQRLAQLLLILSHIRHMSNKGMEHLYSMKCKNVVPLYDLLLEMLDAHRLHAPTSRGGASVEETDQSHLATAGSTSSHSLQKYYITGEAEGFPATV
Chain of X-box-binding protein 1 (Homo sapiens) (P17861 whole entry, looked up): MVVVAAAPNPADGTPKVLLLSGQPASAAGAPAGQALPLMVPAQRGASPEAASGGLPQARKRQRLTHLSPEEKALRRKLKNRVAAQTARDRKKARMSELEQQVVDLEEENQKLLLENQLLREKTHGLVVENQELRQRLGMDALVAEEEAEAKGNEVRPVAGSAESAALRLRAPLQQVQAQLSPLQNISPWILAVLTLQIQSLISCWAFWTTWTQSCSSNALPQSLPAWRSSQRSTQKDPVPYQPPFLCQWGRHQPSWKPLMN
Chain of Steroid hormone receptor ERR1 (Homo sapiens) (P11474 whole entry, looked up, the tested form may be a part): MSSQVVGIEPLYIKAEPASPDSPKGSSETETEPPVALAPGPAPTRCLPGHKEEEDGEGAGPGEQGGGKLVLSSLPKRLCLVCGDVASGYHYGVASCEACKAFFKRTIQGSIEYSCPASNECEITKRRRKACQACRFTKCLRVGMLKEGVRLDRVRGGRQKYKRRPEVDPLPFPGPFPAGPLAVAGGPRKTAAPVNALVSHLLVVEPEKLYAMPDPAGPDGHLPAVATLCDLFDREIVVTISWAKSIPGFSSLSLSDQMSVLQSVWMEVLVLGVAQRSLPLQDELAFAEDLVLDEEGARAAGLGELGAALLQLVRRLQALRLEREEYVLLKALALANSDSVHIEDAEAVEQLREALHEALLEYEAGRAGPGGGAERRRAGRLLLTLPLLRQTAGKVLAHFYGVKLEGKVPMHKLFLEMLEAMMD
Chain of Nuclear receptor subfamily 1 group I member 3 (Homo sapiens) (Q14994 whole entry, looked up, the tested form may be a part): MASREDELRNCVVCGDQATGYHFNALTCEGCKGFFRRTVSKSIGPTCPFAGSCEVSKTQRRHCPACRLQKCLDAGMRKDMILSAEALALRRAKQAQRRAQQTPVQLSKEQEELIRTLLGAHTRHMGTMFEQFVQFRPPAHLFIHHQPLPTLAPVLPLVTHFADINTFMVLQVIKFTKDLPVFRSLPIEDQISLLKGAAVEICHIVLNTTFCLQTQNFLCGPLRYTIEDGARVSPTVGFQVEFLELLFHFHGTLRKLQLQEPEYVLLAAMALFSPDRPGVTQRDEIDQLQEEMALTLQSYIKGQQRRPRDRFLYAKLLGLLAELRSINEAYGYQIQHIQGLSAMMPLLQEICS

For the compound `C=CC(=O)OCC(F)(F)C(F)(F)C(F)(F)C(F)(F)C(F)(F)C(F)(F)C(F)(F)C(F)F`, the AC50 in [1] was 89.1 µM (active); in assay [6], 1.52 µM (active). The result in assay [2], in [3], in assay [4] and in assay [5] was inactive.

Turning to `Cc1ccc(O)c(-n2nc3ccccc3n2)c1`, the outcome in [1], in assay [2], in [3], in assay [4] and in assay [5] was inactive. Besides, the AC50 in [6] is 13.4 µM (active).

Take `OCC(O)CC(F)(F)C(F)(F)C(F)(F)C(F)(F)F` (stereo not drawn): the outcome in assay [1], in assay [2], in assay [3], in assay [4], in [7] and in assay [8] was inactive. Besides, in [6], the AC50 is 70.8 µM (active).

`CCCC(=O)OCC(COC(=O)CCC)OC(=O)CCC`: the AC50 in [1] is 64 µM (active). Besides, the result in [2], in assay [3] and in assay [4] was inactive.

For the compound `CC(C)CC=C(C=O)c1ccccc1`, the outcome in assay [1], in assay [2], in assay [3], in assay [4], in assay [7] and in assay [8] was inactive. For the same compound, the outcome in assay [9] and in [10] was inactive. Besides, in assay [6], the AC50 is 21.5 µM (active).

With `CCOC(C=C(C)CCC=C(C)C)OCC`, the compound was called inactive in assay [1], in assay [2], in assay [3], in assay [6], in assay [7] and in [8]. In [10], the call was inactive. Also, the AC50 in [4] is 49.7 µM (active).

`COc1ccccc1C=O`: the call in assay [1], in assay [2], in assay [3], in assay [4] and in assay [6] was inactive.

In the case of `CCC(=O)OC(C)c1ccccc1` (stereo not drawn), the call in [1], in [2], in assay [3], in assay [4], in assay [5] and in [9] was inactive.

As to `CSc1ccc(O)cc1C`, the call in [1], in [2], in assay [3], in [4], in assay [7] and in assay [8] was inactive. The call in assay [9] and in [10] was inactive. In addition, the AC50 in assay [6] was 11.3 µM (active).

With `C=C(C)CCCC`, the outcome in assay [1], in [2], in assay [3], in assay [4], in [5] and in assay [8] was inactive. The result in [10] was inactive.

As to `CCN(CC)c1ccc2c(c1)Oc1cc(N(CC)CC)ccc1C21OC(=O)c2ccccc21`, the AC50 was 50 µM (active) in [1] and 1.32 µM (active) in assay [4]. The compound was called inactive in assay [2], in assay [3], in [6], in assay [8] and in assay [10].

For the compound `NC(=O)C(F)(F)C(F)(F)C(F)(F)F`, the compound was classed as inactive in assay [1], in [2], in [3], in assay [4] and in [8].

For the compound `OCCCCC(F)(F)C(F)(F)C(F)(F)C(F)(F)F`, the compound was called inactive in assay [1], in assay [2], in assay [3], in assay [4], in assay [6] and in assay [8].

For `O=S(=O)(O)CCC(F)(F)C(F)(F)C(F)(F)C(F)(F)F`, the outcome in [1], in assay [2], in assay [3], in assay [4], in assay [7] and in assay [8] was inactive.

As to `COCCOCCC[Si](C)(O[Si](C)(C)C)O[Si](C)(C)C`, the AC50 in [1] is 33.4 µM (active); in assay [4], 2.56 µM (active); in assay [8] it was 2.99 µM (active). The result in assay [2] and in [3] was inactive.

With `O=C(O)C(F)(F)C(F)(F)C(F)(F)OC(F)(C(F)(F)F)C(F)(F)F`, the AC50 in assay [1] is 285 µM (active). Moreover, the call in [2], in [3], in assay [4], in assay [6], in assay [8] and in [10] was inactive.

As to `C=CC(=O)OCCC(F)(F)C(F)(F)C(F)(F)C(F)(F)F`, the result in [1], in [2], in assay [3], in [4], in assay [7] and in [10] was inactive.

Turning to `OCCCc1cccnc1`, the outcome in assay [1], in assay [2], in assay [3], in assay [4], in [6] and in assay [8] was inactive. The result in assay [10] was inactive.

In the case of `FC(F)(F)C(F)(F)C(F)(F)CC1CO1` (stereo not drawn), the compound was classed as inactive in assay [1], in assay [2], in assay [3], in [4], in assay [6] and in assay [7]. The result in [10] was inactive.

For `C=CCOC(=O)CC(C)C`, the compound was called inactive in [1], in assay [2], in assay [3], in assay [4], in [6] and in assay [8]. The outcome in assay [9] and in assay [10] was inactive.

For `C=CC(=O)OCC(F)(F)C(F)(F)C(F)(F)COC(=O)C=C`, the values for the AC50 in assay [1] and in assay [4] were 19.8 µM (active) and 20.7 µM (active), respectively. For the same compound, the compound was called inactive in assay [2], in assay [3], in assay [6] and in [8].

As for `Brc1ccccn1`, the compound was classed as inactive in assay [1], in assay [2], in assay [3], in assay [4], in assay [6] and in [8]. Also, the call in assay [9] was inactive.

`CCCCCCCCCCCC(=O)Cl`: the AC50 in assay [1] was 161 µM (active). For the same compound, the outcome in assay [2], in [3], in assay [4], in [6] and in assay [8] was inactive.

Turning to `CCCCCCCCCCCCCC[P+](CCCC)(CCCC)CCCC`, the result in [1], in assay [2], in [3] and in assay [6] was inactive. The AC50 in assay [4] is 0.897 µM (active); in [8], 0.834 µM (active).

With `CCCCCC/C=C/CCCCCCCC(=O)O`, the call in assay [1], in assay [2], in [3], in assay [4], in assay [6] and in assay [8] was inactive.

`CCOCN(C(=O)CS(=O)(=O)O)c1c(C)cccc1CC`: the outcome in assay [1], in assay [2], in [3], in [4], in assay [6] and in assay [8] was inactive. Moreover, in [10], the outcome was inactive.

For the compound `Oc1ccc(C2(c3ccc(O)c(C4CCCCC4)c3)CCCCC2)cc1C1CCCCC1`, the AC50 was 33.4 µM (active) in assay [1], 17.9 µM (active) in assay [2], 0.619 µM (active) in assay [4] and 6.08 µM (active) in assay [8]. In addition, the call in assay [3], in assay [6] and in assay [10] was inactive.

For the compound `CSc1ccc(Cl)cc1`, the compound was called inactive in assay [1], in [2], in assay [3], in assay [4], in [6] and in assay [8]. The call in assay [9] was inactive.
